Laboratory results: PubChem BioAssay (NCI)
Compounds without any hit were thinned out: in the full panel of roughly 83,000, 20% have a hit.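 Assay: single dose, 48 h. Readout: percent growth (0 = no net growth; negative = cell death). Active: <10.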 A number with no mark means an inactive call. The source made the active and inactive calls.

Test system: KM12 colon
Experiment: NCI-60 one-dose screen, 48 h (100 = growth as untreated, 0 = no growth, -100 = all killed)
Conditions: 10 µM unless noted
Description: Growth inhibition of the KM12 human tumor cell line is measured as a screen for anti-cancer activity. Cells are grown in 96 well plates and exposed to the test compound for 48 hours. Compounds are tested at a single concentration, which is 10^-5 M for most compounds. The reported endpoint is percent growth (GI% or GIPRCNT), where numbers from 0 - 100% represent growth inhibition, and numbers from -100% - 0 represent cell death. For example, a value of 40 represents 60% growth inhibition. A value of 0 means no net growth occurred over the course of the experiment. A value of -40 indicates 40% of cells at the beginning of the experiment died by the end of the experiment. A value of -100 means all cells are dead at the end of the experiment.
NCI-60 Human Tumor Cell Lines Screen was performed using the standard one-dose NCI protocol, which is described in more detail at https://dtp.cancer.gov/discovery_development/nci-60/default.htm.
Compounds with GIPRCNT values below 10 were considered active. Activity score was based on GIPRCNT using the following formula: […]
Score is 0 for GIPRCNT values of 100 or above, 50 for GIPRCNT values of 0, and 100 for GIPRCNT values of -100.

Row | Structure (SMILES) | growth
1 | Cc1cccc(NC(=O)Nc2ccc(-n3cnc4cc(-c5ccc(O)cc5)ccc43)cc2)c1 | 13%
2 | Cn1ccc2c1CC1CN(Cc3ccco3)C(=O)C1C2C(=O)O (stereo not given) | 101%
3 | COc1ccc(OC)c(CCn2cncc2-c2c[nH]c3ccccc23)c1 | 89.1%
4 | COc1cc2c(cc1OC)C(=O)/C(=C/c1cc(C)c(O)c(C)c1)S2 | 26.2%
5 | O=C(NO)c1ccc(-n2nc(-c3ccccc3)c3ccccc32)cc1 | 71.8%
6 | O=C1Nc2cc(-c3ccc(NC(=O)C4CC4)cc3)ccc2/C1=C/c1ccc[nH]1 | 39.8%
7 | O=[N+]([O-])c1ccc(NC(=S)N/N=C/c2cc3ccccc3n3nnnc23)cc1 | 66.9%
8 | CN(C)c1ccc(Nc2c3ccccc3nc3cc(NC(=O)CCN4CCCC4)ccc23)cc1 | -34.8% (active)
9 | CNC(=O)c1cccc(Cn2nc(C)c(NC(=O)c3ccc(COc4ccc(C(F)(F)F)cc4C)cc3)c2C)c1 | 61.7%
10 | COc1ccccc1/C=C1\Oc2cc(OCCN3CCCC3)ccc2C1=O | 88.8%
11 | C=C1C(=O)O[C@H]2[C@H]1CC/C(CNS(=O)(=O)c1cccc3ccccc13)=C\CC[C@@]1(C)O[C@@H]21 | 85%
12 | COc1cc(/C=C/C(=O)c2nc3cc(F)ccc3nc2C)cc(OC)c1OC | 36.2%
13 | CCNc1nc2ccc(Nc3ccnc4cc(Cl)ccc34)cc2[nH]1 | 67%
14 | O=C1c2cccc3c(-c4ccc5c(c4)ncn5C4CCCCC4)ccc(c23)C(=O)N1CCO | 86.7%
15 | CCCCCCCCCCCCCCCC[N+]1(C)CCN(SN2CC[N+](C)(CCCCCCCCCCCCCCCC)CC2)CC1 | 78.2%
16 | Cn1cc(-c2nc(-c3c[nH]c4c(Cl)nccc34)cs2)c2cc(Br)ccc21 | 86.2%
17 | CCCOC(=O)N[C@H]1CCc2c(Cl)c(OC)c(OC)c(OC)c2-c2ccc(SC)c(=O)cc21 | -6.7% (active)
18 | O=C1c2c(c3c4cccc(F)c4[nH]c3c3ccc4ccccc4c23)C(=O)N1O | 25.4%
19 | O=C1c2ccccc2CCC12OC2c1cn(-c2ccccc2)nc1-c1ccc(Cl)cc1 (stereo not given) | 97.9%
20 | O=C1Nc2ccccc2/C1=C\c1c(-c2ccc(F)cc2)nc2ccccn12 | 46.3%

Row | Structure (SMILES) | growth
21 | COc1cc2c3c(c4c5ccccc5[nH]c4c2c(OC)c1OC)C(=O)N(CCN1CCOCC1)C3=O | 61%
22 | Cc1nc2sccn2c1-c1nc2sccn2c1/C=C1/C(=O)Nc2ccccc21 | 12.5%
23 | C=C(C)[C@@H]1CC[C@]2(C(=O)N3CCN(C)CC3)CC[C@]3(C)[C@H](CC[C@@H]4[C@@]5(C)C/C(=C/c6ccncc6)C(=O)C(C)(C)[C@@H]5CC[C@]43C)[C@@H]12 | 51.3%
24 | COc1ccc(/C=C/c2nc(Nc3ccc(S(=O)(=O)Nc4cc(C)on4)cc3)c3ccccc3n2)cc1 | 49%
25 | Cn1ccnc1C(=O)/C=C/c1ccc(CC(=O)NC2CCCCC2)cc1 | 28.9%
26 | CCc1ccc(CNc2ccc(N3CCOCC3)c(C(=O)O)c2)cc1 | 106%
27 | COc1cc2nc(-c3ccc(Cl)cc3)cc(OCCCN3CCC(O)CC3)c2cc1OC | 37.2%
28 | CC1=C(C(=O)/C=C/c2ccc(N(C)C)cc2)C(c2ccccc2)NC(=S)N1 (stereo not given) | 101%
29 | COc1ccc2c(c1)oc1c(C)c3c(c(C)c12)C(=O)N(CCN1CCOCC1)C3=O | 96.1%
30 | Nc1n[nH]c2cccc(C#Cc3cccc(C(=O)Nc4cccc(C(F)(F)F)c4)c3)c12 | 46.7%
31 | Oc1ccc(OCCOc2ccc(O)cc2)cc1 | 29.2%
32 | CCOC(=O)Oc1c(OC)cc(C(=O)c2ccc(OC)c(OC(=O)CCl)c2OC)cc1OC | 21.9%
33 | Cc1ccc(NS(=O)(=O)c2ccc(-c3cnc(C4CC4)o3)cc2)cc1C(F)(F)F | 38.6%
34 | COc1cc(/C=C\c2cc(OC)c(OC)c(OC)c2)cc(NC(=O)/C=C/c2cc(OC)c(OC)c(OC)c2)c1OC | 28.7%
35 | COc1ccc(C/C(=C(\C)c2ccc(OCCN3CCCC3)cc2)c2ccc(OCCN3CCCC3)cc2)cc1 | 47.9%
36 | Cc1ccccc1NS(=O)(=O)c1cccc(C(=O)Nc2ccc(Br)cc2)c1 | 37.1% [25 µM]
37 | COc1cc(/C=C\c2cc(OC)c(OC)c(OC)c2)cc(N)c1OC | 54.9%
38 | COc1cc(/C=N/O)nc(-c2ccccn2)c1 | 23%
39 | N#Cc1c(-c2cccc([N+](=O)[O-])c2)nc(SCC(=O)c2ccc(Cl)cc2)[nH]c1=O | 99.4%
40 | N#C/C(=C\c1ccc(C(F)(F)F)cc1)c1cc2ccccc2[nH]1 | 97.7%
